PfHsp90 set2 – reduces growth (ATP signal) of yeast expressing P. falciparum Hsp90; actives 0.32% (n = 310,000); AID 504621; inhibition, % at 9.4 µM; S. cerevisiae expressing PfHsp90, BacTiter-Glo ATP, 48 h; yeast lacking PDR1 and PDR3 efflux regulators;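 active = every replicate shows inhibition above about 80%, whatever the replicate mean, limit read from the data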;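 note: 0% = DMSO neutral controls and 100% = 20 µM radicicol positive controls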
tim23-1 inh – inhibits growth of tim23-1 mutant yeast; AID 463212; S. cerevisiae tim23-1 growth, BacTiter-Glo luminescence, 24 h; actives 1.3% (n = 330,000); inhibition, % at 20 µM;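 active = growth inhibition of the mutant yeast at or above 50%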;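 note: temperature-sensitive mutant grown at 25 °C; plate controls were DMSO-treated mutant yeast for no effect and medium wells lacking yeast for full effect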
NALP1 yeast inh – NALP1 inhibition; S. cerevisiae NALP1/ASC/caspase-1 growth, X-gal OD620, 72 h; inhibition, % at 10 µM; actives 0.61% (n = 280,000); AID 2071; in the data active = inhibition mostly above about 24%, no sharp cut-off; inactive = mostly below about 32%
TIM10 inh – growth inhibitors of TIM10 yeast strain | S. cerevisiae TIM10 strain growth, BacTiter-Glo luminescence, 24 h | inhibition, % at 10 µM | actives 1.4% (n = 330,000) | AID 463195;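 active = inhibition of 40% or more at the single tested concentration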;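 note: wild-type TIM10 isogenic control strain grown at permissive 25 °C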
NLRP3 yeast inh – NALP3 inhibition in yeast. inhibition, % at 10 µM. Yeast reconstituted NLRP3/ASC/caspase-1, beta-gal luminescence, 24 h. actives 0.39% (n = 330,000). AID 2825;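 active = inhibition of 50% or more; inactive = inhibition below 50%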;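 note: plate controls were induced DMSO wells for no effect and uninduced yeast grown without galactose for full effect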
tim10-1 inh – growth inhibitors of tim10-1 mutant yeast; actives 2.2% (n = 330,000); inhibition, % at 20 µM; S. cerevisiae tim10-1 ts strain growth, BacTiter-Glo, 24 h;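 active = inhibition of at least 40%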;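 note: mutant grown at 25 °C; 0% = DMSO wells with yeast and 100% = wells holding no yeast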
tim10-1 conf – confirmation of tim10-1 mutant yeast growth inhibitors; shares compounds with tim10-1 inh; S. cerevisiae tim10-1 ts strain growth, BacTiter-Glo, 24 h; inhibition, % at 20 µM; actives 56% (n = 7,400);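 active = inhibition of yeast growth at or above a set limit in either of two repeat tests at 20 µM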;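 note: tim10-1 mutant grown at permissive 25 °C to find synthetic lethal compounds; 0% = DMSO yeast wells and 100% = medium wells without yeast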
tim10 confirm – confirmation of TIM10 yeast growth inhibitors | AID 463215 | shares compounds with TIM10 inh | inhibition, % at 10 µM | actives 63% (n = 4,600) | S. cerevisiae tim10 strain growth, BacTiter-Glo luminescence, 24 h;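 active = inhibition of yeast growth at or above a set limit in either of two replicates at 10 µM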;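 note: this counterscreen used the strain with wild-type TIM10; 0% = yeast with DMSO and 100% = medium wells lacking yeast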
tim23-1 confirm – confirmation of tim23-1 mutant yeast growth inhibitors; shares compounds with tim23-1 inh; S. cerevisiae tim23-1 growth, BacTiter-Glo luminescence, 24 h; inhibition, % at 20 µM; actives 83% (n = 4,400); AID 463218;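 active = inhibition above about 39% in either of two replicate wells at 20 µM, limit read from the data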;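 note: temperature-sensitive tim23-1 mutant grown at 25 °C; 0% = DMSO wells with yeast and 100% = medium wells without yeast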
The depositor's hits bear a star; x = not tested or not shown. In the library only some 4.2% were active in any assay of this set; here they are far more common.

SMILES | PfHsp90 set2 | tim23-1 inh | NALP1 yeast inh | TIM10 inh | NLRP3 yeast inh | tim10-1 inh | tim10-1 conf | tim10 confirm | tim23-1 confirm
CN(C)c1nc(N/N=C/c2ccccc2O)nc(Nc2ccc(F)cc2)n1 | 16 | 59* | 0 | 19 | 12 | 47* | 37* | x | 67*
COc1ccc(-c2cc(-c3c(O)c(OC)c4occc4c3OC)[nH]n2)cc1OC | 9 | 53* | -2 | 36 | 10 | 50* | 31* | x | 45*
O=C(NCCN1CCNC1=O)C1CCC(=O)N(CCc2ccc(Cl)cc2)C1 (stereo not given) | -3 | -11 | -2 | 1 | 14 | -9 | x | x | x
O=[N+]([O-])c1c(Nc2ccccn2)cc(Cl)c2nonc12 | 108* | 94* | x | 95* | 39 | 94* | 94* | 100* | 96*
O=S1c2ccccc2Oc2ccccc21 | 32 | x | x | x | x | x | x | x | x
O=C(NC(=S)N(CCc1ccccc1)CCc1ccccc1)c1ccco1 | -59 | 51* | 19 | 42* | 8 | 49* | 44* | -10 | 51*
Cc1ccc(-c2ccnc3c(Br)c(C)nn23)cc1 | -13 | 58* | 2 | 15 | 11 | 41* | 30 | x | 39*
Fc1ccc(C2Nc3cccc4cccc(c34)N2)cc1 | 21 | 57* | 12 | 31 | -3 | 45* | 30 | x | 51*
COc1ccccc1Cn1c(-c2ccco2)nc2nc3ccccc3nc21 | -8 | 11 | x | 28 | 12 | 31 | x | x | x
COc1ccc(NC(=O)CS(=O)c2cccc(C(F)(F)F)c2)cc1 (stereo not given) | 1 | 3 | -3 | 9 | 1 | -2 | x | x | x
COc1cc(CC(=O)Nc2sc3c(c2C(N)=O)CCCC3)cc(OC)c1OC | -8 | -18 | 11 | -3 | 20 | -4 | x | x | x
CC1=CC(C)(C)NC(=S)N1c1ccc2ccccc2c1 | 13 | 34 | 16 | 30 | 26 | 13 | x | x | x
Cc1ccccc1NC(=O)/C(C#N)=C/c1ccccc1C(F)(F)F | -15 | 56* | 10 | 56* | 18 | 58* | 56* | 5 | 58*
NC(=S)N/N=C/c1coc2ccc(Cl)cc2c1=O | -179 | 82* | 8 | 22 | 15 | 54* | 16 | x | 80*
CCOc1ccc(-n2c(SCC(=O)Nc3ccc4c(c3)OCO4)nc3ccccc3c2=O)cc1 | 5 | 22 | 8 | 24 | 0 | 28 | x | x | x
O=c1c2ccccc2oc2cc(Br)ccc12 | -15 | x | x | x | x | x | x | x | x
O=C(OCc1csc(Nc2ccccc2)n1)c1ccc(Cl)cc1 | 2 | 61* | 44 | 58* | 0 | 47* | 25 | 41* | 44*
Cc1ccc2c(c1)c(C1=c3ccccc3=NC1=O)c(O)n2C | 1 | 52* | -2 | 41* | 12 | 50* | 33* | 50* | 64*
CCN(C(=O)CN1C(=O)NC2(CCc3ccccc32)C1=O)C1CCCCC1 (stereo not given) | -6 | -1 | x | 4 | 21 | 0 | x | x | x
Nc1nc(Nc2ccc(Cl)cc2)nc2ccccc12 | 35 | 58* | 1 | 68* | 40 | 67* | 57* | 67* | 55*
CCOC(=O)COn1c(=O)c(-c2ccc(F)cc2)[n+]([O-])c2ccccc21 | 1 | 0 | 4 | -11 | 12 | 22 | x | x | x
CCn1c(/C=C/c2ccccc2Cl)nc2ccccc2c1=O | -28 | 27 | 6 | 11 | 11 | 32 | x | x | x
COc1ccc(C(=O)O/N=C(\N)Cc2ccc(Cl)c(Cl)c2)cc1OC | -15 | 70* | 29 | 88* | 9 | 58* | 34* | -13 | 27
O=[N+]([O-])c1ccc(/C=N/Nc2nc(N3CCCCC3)nc(N3CCCCC3)n2)o1 | x | 50* | -7 | 48* | 19 | 55* | 46* | 21 | 44*
COc1cccc(C(=O)Nc2cccc(-c3nc4ncccc4o3)c2C)c1 | -4 | 0 | -17 | 17 | 14 | 2 | x | x | x
SMILES | PfHsp90 set2 | tim23-1 inh | NALP1 yeast inh | TIM10 inh | NLRP3 yeast inh | tim10-1 inh | tim10-1 conf | tim10 confirm | tim23-1 confirm
CCCCC(=O)N/N=C/c1ccc(-c2ccc([N+](=O)[O-])cc2)o1 | 11 | 23 | 23 | -2 | 11 | 25 | x | x | x
O=C(N/N=C/c1ccc([N+](=O)[O-])o1)c1cn2ccc3ccccc3c2n1 | -2 | 74* | 4 | 60* | 12 | 59* | 72* | 78* | 22
Cc1ccc(OCC(=O)NCCCNC(=O)c2ccccn2)cc1C | 1 | 3 | -7 | 11 | 19 | 1 | x | x | x
COc1ccc(/C=C/C(=O)c2c(O)ccc3c(C)cc(=O)oc23)cc1 | -18 | 50* | 50 | 55* | 16 | 51* | 47* | 57* | 60*
Cc1ccc(N(C)C(=O)c2ccc3c(Cl)c4c(nc3c2)CCC4)cc1C | -4 | 55* | 33 | 21 | 12 | 41* | 35* | x | 56*
COc1cc(OC)c(/C=C2\C(=O)Nc3ccccc32)c(OC)c1 | x | 46 | x | 23 | 29 | 39 | x | x | x
N#CC(c1ccc(Cl)cc1)c1ccc2c(C(F)(F)F)cc(C(F)(F)F)nc2n1 (stereo not given) | -12 | 62* | 4 | 64* | 20 | 71* | 49* | 54* | 60*
COc1ccc(C(=O)/C=C2/C(=O)Nc3ccccc32)cc1OC | -14 | 80* | -5 | 76* | 26 | 64* | 65* | 73* | 57*
NNC(=O)c1ccc(Cn2cc(Cl)cn2)o1 | -5 | 3 | 3 | 3 | 10 | 14 | x | x | x
O=[N+]([O-])c1cc(Cl)cc2c1nc(NCCO)c1ccccc12 | -5 | 55* | 17 | 40 | 9 | 67* | 50* | x | 47*
COc1ccccc1N1CCN(C(=O)c2cc3c(C)nc4ccccc4c3o2)CC1 | -9 | 54* | 16 | 18 | 22 | 49* | 16 | x | 33
Cc1cccc(/C(N)=N/OC(=O)c2cccs2)c1 | -14 | 81* | -8 | 79* | -23 | 65* | 57* | 73* | 76*
Cc1n[nH]c(C)c1Sc1ccccc1N=Cc1cc(Cl)cc([N+](=O)[O-])c1O | -27 | 22 | -11 | 10 | 23 | 22 | x | x | x
COc1ccc(/C=C\C(=O)c2c(O)ccc3c(C)cc(=O)oc23)cc1 | -6 | 53* | 41 | 37 | 16 | 52* | 36* | x | 51*

Assay outcomes (PubChem)
